Results reported in PubChem BioAssay (NCI).
The panel holds about 83,000 compounds, 20% with a hit somewhere; the sample as a whole holds those more often.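 Note: values are percent growth. 100 is the growth of untreated cells, values between 100 and 0 indicate rising inhibition; between -100 and 0 indicates cell death.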 Unmarked numbers belong to inactive results. Active and inactive are the calls of the source. The calls were made as follows: active = growth percent below 10; inactive = the rest.

Columns and labels:
Experiment in all cases: NCI-60 one-dose screen, 48 h (100 = growth as untreated, 0 = no growth, -100 = all killed)
HT29 colon = details: 10 µM unless noted
SNB-19 CNS = details: 10 µM unless noted
U251 CNS = details: 10 µM unless noted
PC-3 prostate = details: 10 µM unless noted
SK-MEL-5 melanoma = details: 10 µM unless noted
UACC-62 melanoma = details: 10 µM unless noted
LOX IMVI melanoma = details: 10 µM unless noted
SK-MEL-28 melanoma = details: 10 µM unless noted
SK-MEL-2 melanoma = details: 10 µM unless noted
EKVX NSCLC = details: 10 µM unless noted
SN12C renal = details: 10 µM unless noted
UO-31 renal = details: 10 µM unless noted
TK-10 renal = details: 10 µM unless noted
ACHN renal = details: 10 µM unless noted
A498 renal = details: 10 µM unless noted
CCRF-CEM leukemia = details: 10 µM unless noted
MOLT-4 leukemia = details: 10 µM unless noted
CAKI-1 renal = details: 10 µM unless noted
SNB-75 CNS = details: 10 µM
HCT-15 colon = details: 10 µM unless noted

Structure (SMILES) | growth (HT29 colon) | growth (SNB-19 CNS) | growth (U251 CNS) | growth (PC-3 prostate) | growth (SK-MEL-5 melanoma) | growth (UACC-62 melanoma) | growth (LOX IMVI melanoma) | growth (SK-MEL-28 melanoma) | growth (SK-MEL-2 melanoma) | growth (EKVX NSCLC) | growth (SN12C renal) | growth (UO-31 renal) | growth (TK-10 renal) | growth (ACHN renal) | growth (A498 renal) | growth (CCRF-CEM leukemia) | growth (MOLT-4 leukemia) | growth (CAKI-1 renal) | growth (SNB-75 CNS) | growth (HCT-15 colon)
COc1ccc(-c2nc3sccn3c2/C=C/C(=O)c2cc(F)cc(F)c2)cc1 | 65.2% | 67.8% | 45.4% | 62.3% | 80.9% | 54.4% | 50.1% | 93% | 74.7% | 88% | 92.1% | 60.5% | 164% | 65.4% | 57.6% | 19.4% | 5.45% (active) |  |  | 
COc1ccc(/C=C\c2cc(OC)c(OC)c(OC)c2)cc1OC(=O)c1cccc(Cn2cc(CCOC(=O)c3cccc(Cn4nnc5c4C(=O)c4ccccc4C5=O)c3)nn2)c1 | 12.2% | 28.6% | 23.8% | 22.8% | -28.8% (active) | 45.7% | 21.2% | 58% | 50.9% | 58.3% | 18.9% | 36.6% | 76.4% | 17.2% | -4.1% (active) | 8.91% (active) | 20.7% | 31.2% |  | 
CC1=NC2=CC=CC3=NC(C(Cl)(Cl)Cl)=NC(=N1)N23 | 60% | 84.5% | 74.3% | 86.3% | 88.4% | 69.5% | 80.6% | 86.1% | 86.6% | 76.1% | 86.7% | 63% | 112% | 61% | 81.9% | 70.1% | 4.18% (active) | 61.3% | 56.2% | 
COc1ccc2[nH]c(C(=O)OCc3ccc4c(Cl)cc(Cl)c(O)c4n3)cc2c1 | -80.3% (active) | 53.2% | 7.6% (active) | -55.5% (active) | -30.5% (active) | -89.4% (active) | -93.1% (active) |  | -11.4% (active) |  | -75.6% (active) | -100% (active) | -98.1% (active) | -99.8% (active) | 10.5% | -9.99% (active) | -18.5% (active) | -99.5% (active) | -32.4% (active) | 
Nc1ncnc2c1c(-c1ccc(Oc3ccccc3)cc1)nn2C[C@@H]1SSC[C@@H]1O |  | 60.7% |  | 55.4% | -86.4% (active) | -81.1% (active) | -20.5% (active) | 2.67% (active) | -57.5% (active) | 25.2% | 37.1% | 13.7% |  | 23.6% | 43.8% | -15% (active) | -38.1% (active) |  |  | 64.6%
OCc1ncc(-c2ccccc2)s1 | 102% | 98.5% |  | 89.4% | 105% |  |  | 132% | 113% | 87.8% | 121% | 97.9% | 110% |  | 116% | 90.6% | 110% | 81.8% | 78.8% | 
CC(NNC(C)c1ccccc1)c1ccccc1 (centres undefined) | 95.2% | 100% | 106% | 94% | 101% | 110% | 101% | 118% | 110% | 97.2% | 116% | 93.1% | 105% | 108% | 97.9% | 118% | 113% | 89% |  | 
CCN(CC)c1ccc(C(=N)c2ccc(N(CC)CC)cc2)cc1 | -10.5% (active) | 4.23% (active) |  | 3.06% (active) | -100% (active) | -64.6% (active) |  | -39.9% (active) | -66.6% (active) | 12.4% | 0.751% (active) | -33.6% (active) | 10% |  | -44.3% (active) | 12.1% | -23.5% (active) | -9.36% (active) | -34.3% (active) | 
C/C(=N/NC(=S)Nc1ccccc1)c1nc2ccc(Cl)cc2[nH]1 | -88.5% (active) | -33.7% (active) | -44.2% (active) | -47.7% (active) | -97.3% (active) | -72.6% (active) | -75.8% (active) | -96.6% (active) | -93.6% (active) | -23.6% (active) | -37.4% (active) | -35.5% (active) | -39.1% (active) | 7.65% (active) | -81.4% (active) | 1.46% (active) | -16.7% (active) | 9.36% (active) | -75.5% (active) | 
CN1CCN(Cc2ccc(NC(=O)c3nc4ccc5[nH]ncc5c4c4c3CCC4)cc2C(F)(F)F)CC1 | -66% (active) | -76.7% (active) | -93.7% (active) | -64.8% (active) | 88.5% | -61.7% (active) | -86.8% (active) |  | 104% |  | -82.7% (active) | -96.3% (active) | -91.2% (active) | -99.6% (active) | 84.6% | -9.12% (active) | -38.7% (active) | -97.4% (active) | 96.3% | 
N#Cc1ccc(N2Cc3ccccc3OC3=C2C(=O)c2c(O)ccc(O)c2C3=O)cc1 | -62.4% (active) | 27.6% | 10.2% | -25.6% (active) | 59.9% | -26.3% (active) | -49.7% (active) | -32.2% (active) | -24% (active) |  | -32.9% (active) | -80.5% (active) | -84.4% (active) | -59.9% (active) | 93.4% | -8.98% (active) |  | 2.96% (active) | 76% | 
COc1ccc(Nc2nn3c(-c4ccccc4)cc(-c4ccccc4)nc3c2C(N)=O)c(OC)c1 | 41.9% | 58.2% | 18.6% | 44.6% | 55.9% | 40.7% | 54.6% | 71% | 70.1% | 67.7% | 46.4% | 86.9% | 29.7% | 67% | 70.5% | 73.2% | 72.3% |  |  | 
Nc1nc(Nc2cc(Cl)cc(Cl)c2)nn1S(=O)(=O)c1ccc2ccccc2c1 | 39.8% | 78% | 37.5% | 48.9% | 86.5% | 67% | 60.1% | 84.8% | 79.2% | 53.6% | 43.3% | 14.7% | 63.5% | 29.2% | 15.4% | 57.9% | 37.6% | 64.1% |  | 
CC1CCC(C)N(C)C1 (centres undefined) |  | 98.6% | 107% | 87.5% | 107% |  | 95.9% | 107% |  | 112% | 92.8% | 84.6% | 102% | 105% | 76.5% | 93.9% | 92.5% | 101% |  | 117%
CC(C)(C)n1cc(-c2ccnc(NCCNS(=O)(=O)c3ccc(C(F)(F)F)cc3)c2)c(-c2cccc(O)c2)n1 | 12.4% | 70.5% | 36.8% | 25.4% | 20.9% | 64.1% | 25.8% | 51.3% | 66.5% | 52.2% | 52.8% | 48.1% | 98.7% | 57.1% | 55.1% | 46.1% | 28.9% | 65.9% |  | 
O=C(CSc1nc2ccccc2[nH]1)Nc1ccc(-c2nc3ccccc3s2)c(Cl)c1 | 14.7% | 65% |  | 26.3% | 23.4% | 49.3% |  | 0.271% (active) | 51.2% | 27.1% | 35.1% | 8.16% (active) | 30.1% |  | 71.8% |  | 81.3% | 26.9% | -28.5% (active) | 
CCNc1nc(S(=O)(=O)CC)nc2ccccc12 | 95.5% | 103% | 101% | 96.8% | 90.8% | 90.8% | 101% | 108% | 94.6% | 95% | 101% | 82.4% | 112% | 86.1% | 113% | 86.6% | 91% | 72.8% |  | 
COc1ccc(C2NN=C3c4ccccc4CCC32)cc1 (centres undefined) | 44.5% | 76.5% | 80.4% | 66.6% | 15.2% | 49.9% | 72.5% | 76% | 78.1% | 64.3% | 84.4% | 54.1% | 76.4% | 93.4% | 58.2% | 13.4% | 16.8% | 21.9% | 48.3% | 
O=S1(=O)CCC(N(/N=C/c2ccco2)c2ccccc2)C1 (centres undefined) | 96.3% | 104% | 99% | 93.1% | 103% | 100% | 94.1% | 115% |  |  | 109% | 86% | 101% | 106% | 113% | 94% | 97.1% | 107% | 132% | 
CCCCCCCC/C=C/CCCCCCCC1=NC(C)(C)CN1C(C)(C)CO | -57.8% (active) | 57.9% | -68.1% (active) | 44.9% | 4.8% (active) | -25.3% (active) | -100% (active) | -63.9% (active) | 51.3% | 66.2% | 48.7% | 44.5% | 62.1% | 21.6% | 88.8% | 3.32% (active) | -22.6% (active) | 42.3% | 38.5% | 
COc1cc(/C=C/C(=O)c2cccc(-n3cc(-c4cc(OC)c(OC)c(OC)c4)[nH]c3=O)c2)cc(OC)c1OC |  | 56.6% | -41% (active) | 9.89% (active) | 27% |  | -55% (active) | 4.45% (active) | -2.34% (active) | 51.6% | 11.5% | 6.2% (active) | 27.8% | -57.6% (active) | 76.4% | -1.54% (active) | -16% (active) | -24.2% (active) |  | -4.5% (active)
CC(=O)Nc1ccc(S(=O)(=O)n2ccc(-c3ccc4c(c3)CCC(C)(C)O4)n2)cc1 |  | 73.3% |  | 44.4% | 26.3% | 62.4% | 64.1% | 93.1% | 53.5% |  | 89% | 67.9% | 55.1% | 79.3% | 21.9% | 55.4% | 50.7% | 48.8% |  | 59.3%
COc1cc(C2NN=C3c4ccccc4CCC32)cc(OC)c1OC (centres undefined) | 105% | 79.3% |  | 75.2% | 72.2% | 69.8% | 82.4% | 101% | 76.9% | 72.6% | 77.7% | 41.4% | 94.1% | 80.3% | 89.6% | 1.98% (active) | 60.5% | 65% | 59.8% | 
Cn1cc(-c2cnc3ccc(NC(=O)Nc4ccc(F)c(Br)c4)cc3n2)cn1 | 40% | 57.7% | 44.9% | 0.663% (active) | -9.12% (active) | -41.2% (active) | 4.06% (active) | 50.1% | -3.42% (active) | 29.7% | 46.1% | 16.9% | 52% | 20.2% | 16.5% | 4.33% (active) | -21.2% (active) | 12.8% |  | 
CC(C)NCCCNC1=C(Cl)C(=O)c2ccccc2C1=O | 83.1% | 106% | 52.9% | 57.5% | 44.3% | 92.7% | 25.9% | 112% | 125% | 80.4% | 91.7% | 81.9% | 114% | 81.1% | 88.1% | 76.6% | -45.8% (active) | 66.7% |  | 
C=C1C(=O)O[C@H]2[C@H]1CC/C(COC(=O)NCc1ccccc1OC)=C\CC[C@@]1(C)O[C@@H]21 | -3.76% (active) | 57.6% | 74.8% | 52.4% | 92.8% | 23.4% | 5.34% (active) | 47.5% | 60.6% |  | 23.4% | 22% | 20.6% | 6.65% (active) | 67.1% | 6.8% (active) |  | 13.7% | 77.4% | 
